Laboratory results: PubChem BioAssay (EPA / NIEHS)
The source made the active and inactive calls. How the source made its calls: active means hit-call score of the fitted dose curve at least 0.9, where 1 is the maximum; inactive means score below 0.9.

Legend:
[1] = read-out: TIMP metallopeptidase inhibitor 1 (TIMP1), TIMP1 (gene 7076); assay: BSK_hDFCGF_TIMP1: BioMAP Diversity Plus: hDFCGF Assay for TIMP metallopeptidase inhibitor 1 (TIMP1) Biomarker Activity (AID 2283062); conditions: primary human foreskin fibroblasts; actives raise or lower the signal
In short: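 Primary human foreskin fibroblasts in the hDFCGF system were dosed with compound for 24 h, then TIMP-1 was measured by ELISA. Activity was fitted bidirectionally relative to DMSO control; parallel SRB staining assessed cytotoxicity.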

[2] = read-out: Monokine induced gamma interferon (MIG), CXCL9 (gene 4283); assay: BSK_hDFCGF_MIG: BioMAP Diversity Plus: hDFCGF Assay for Monokine induced gamma interferon (MIG) Biomarker Activity (AID 2283063); conditions: primary human foreskin fibroblasts; actives raise or lower the signal
In short: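 ELISA read-out of MIG from primary human dermal fibroblasts 24 h post-dosing. Gain or loss of signal fitted bidirectionally, DMSO as baseline.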

[3] = read-out: Matrix Metallopeptidase 1 (MMP1), MMP1 (gene 4312); assay: BSK_hDFCGF_MMP1: BioMAP Diversity Plus: hDFCGF Assay for Matrix Metallopeptidase 1 (MMP1) Biomarker Activity (AID 2283064); conditions: primary human foreskin fibroblasts; actives raise or lower the signal
In short: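 Primary human foreskin fibroblasts in the hDFCGF system were dosed with test chemical, and MMP1 was measured by ELISA 24 h later. Values come from bidirectional curve fitting against the DMSO baseline.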

[4] = read-out: Vascular cell adhesion molecule 1 (VCAM1), VCAM1 (gene 7412); assay: BSK_hDFCGF_VCAM1: BioMAP Diversity Plus: hDFCGF Assay for Vascular cell adhesion molecule 1 (VCAM1) Biomarker Activity (AID 2283065); conditions: primary human foreskin fibroblasts; actives raise or lower the signal;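 on AC50: VCAM-1 protein level quantified by ELISA after 24 h chemical exposure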
In short: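 Primary human foreskin fibroblasts (hDFCGF system) were dosed with chemical and VCAM-1 was measured by ELISA 24 h later. Bidirectional curve fitting used DMSO as negative control and activity baseline.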

[5] = read-out: Plasminogen activator inhibitor-1 (PAI1), SERPINE1 (gene 5054); assay: BSK_hDFCGF_PAI1: BioMAP Diversity Plus: hDFCGF Assay for Plasminogen activator inhibitor-1 (PAI1) Biomarker Activity (AID 2283066); conditions: primary human foreskin fibroblasts; actives raise or lower the signal
In short: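 Primary dermal fibroblasts (human foreskin), hDFCGF system; compound 24 h; PAI-1 by ELISA; bidirectional fit vs DMSO control.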

[6] = read-out: Intercellular Adhesion Molecule 1 (ICAM1), ICAM1 (gene 3383); assay: BSK_KF3CT_ICAM1: BioMAP Diversity Plus: KF3CT Assay for Intercellular Adhesion Molecule 1 (ICAM1) Biomarker Activity (AID 2283067); conditions: primary human keratinocytes with fibroblasts; actives raise or lower the signal
In short: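 Human keratinocyte plus foreskin fibroblast primary co-culture was exposed to chemical for 24 h. ICAM-1 was then quantified by ELISA, and the data were fit bidirectionally against DMSO as the negative control and baseline.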

[7] = read-out: Interferon-gamma inducible Protein 10 (IP10), CXCL10 (gene 3627); assay: BSK_KF3CT_IP10: BioMAP Diversity Plus: KF3CT Assay for Interferon-gamma inducible Protein 10 (IP10) Biomarker Activity (AID 2283068); conditions: primary human keratinocytes with fibroblasts; actives raise or lower the signal
In short: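 KF3CT co-culture (keratinocytes + foreskin fibroblasts), 24 h compound, IP-10 by ELISA; bidirectional fit vs DMSO baseline.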

[8] = BSK_KF3CT_SRB: Viability Assessment in the BioMAP Diversity Plus: KF3CT Assay (AID 2283069); conditions: primary human keratinocytes with fibroblasts;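 further: total protein by sulforhodamine B staining as a cytotoxicity measure; read 24 h after compound addition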
In short: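 Human primary keratinocyte plus foreskin fibroblast co-culture exposed to chemicals for 24 h. Total protein measured by 0.1% sulforhodamine B staining after 10% TCA fixation, read at 560 nm; bidirectional fitting versus DMSO baseline.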

[9] = read-out: Interleukin-1 alpha (IL1a), IL1A (gene 3552); assay: BSK_KF3CT_IL1a: BioMAP Diversity Plus: KF3CT Assay for Interleukin-1 alpha (IL1a) Biomarker Activity (AID 2283070); conditions: primary human keratinocytes with fibroblasts; actives raise or lower the signal
In short: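 Human keratinocyte plus foreskin fibroblast primary co-culture, sampled 24 h after chemical dosing. IL-1a measured by ELISA; responses fitted bidirectionally against DMSO baseline (negative control), so gain or loss of signal both count.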

[10] = read-out: Transforming growth factor beta 1 (TGFb1), TGFB1 (gene 7040); assay: BSK_KF3CT_TGFb1: BioMAP Diversity Plus: KF3CT Assay for Transforming growth factor beta 1 (TGFb1) Biomarker Activity (AID 2283072); conditions: primary human keratinocytes with fibroblasts; actives raise or lower the signal
In short: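 Primary human skin cells (keratinocytes, foreskin fibroblasts) were co-cultured, exposed to test chemical and sampled at 24 h. TGF-b1 levels were measured by ELISA and fitted bidirectionally relative to DMSO.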

[11] = read-out: C-C motif chemokine 2 (Homo sapiens) (UniProt P13500); assay: BSK_KF3CT_MCP1: BioMAP Diversity Plus: KF3CT Assay for Monocyte Chemoattractant Protein 1 (MCP1/CCL2) Biomarker Activity (AID 2283073); conditions: primary human keratinocytes with fibroblasts; actives raise or lower the signal
In short: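 Human keratinocyte plus foreskin fibroblast primary co-culture exposed to chemical for 24 h. MCP-1 levels measured by ELISA. Bidirectional curve fitting relative to DMSO negative control as baseline.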

[12] = read-out: Matrix Metallopeptidase 9 (MMP9), MMP9 (gene 4318); assay: BSK_KF3CT_MMP9: BioMAP Diversity Plus: KF3CT Assay for Matrix Metallopeptidase 9 (MMP9) Biomarker Activity (AID 2283074); conditions: primary human keratinocytes with fibroblasts; actives raise or lower the signal;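 on AC50: MMP9 protein level quantified by ELISA in the co-culture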
In short: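 Keratinocyte plus foreskin fibroblast human primary skin co-culture was dosed with chemical and MMP-9 was quantified by ELISA 24 h later. Bidirectional curve fitting used DMSO as negative control and activity baseline.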

[13] = read-out: urokinase plasminogen activator (uPA), PLAU (gene 5328); assay: BSK_KF3CT_uPA: BioMAP Diversity Plus: KF3CT Assay for urokinase plasminogen activator (uPA) Biomarker Activity (AID 2283075); conditions: primary human keratinocytes with fibroblasts; actives raise or lower the signal
In short: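 Human keratinocyte plus foreskin fibroblast primary co-culture exposed to chemical for 24 h. uPA levels were quantified by ELISA, and activity was fitted bidirectionally against a DMSO negative-control baseline.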

CD40, CD40 (gene 958) = assay: BSK_LPS_CD40: BioMAP Diversity Plus: LPS Assay for CD40 Biomarker Activity (AID 2283076); conditions: primary human HUVEC with PBMC; actives raise or lower the signal
In short: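 Primary human umbilical vein endothelial cells co-cultured with peripheral blood mononuclear cells, LPS-stimulated, were dosed with chemical and read 24 h later. CD40 levels were measured by ELISA and fitted bidirectionally against DMSO as negative control and baseline.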

[14] = read-out: E-selectin (Homo sapiens) (UniProt P16581); assay: BSK_LPS_Eselectin: BioMAP Diversity Plus: LPS Assay for Eselectin Biomarker Activity (AID 2283077); conditions: primary human HUVEC with PBMC; actives raise or lower the signal
In short: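 Human umbilical vein endothelial cells co-cultured with peripheral blood mononuclear cells under LPS stimulation; E-selectin measured by ELISA 24 h after chemical dosing. Activity fitted bidirectionally against DMSO as negative control and baseline.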

[15] = read-out: Interleukin-8 (IL8), CXCL8 (gene 3576); assay: BSK_LPS_IL8: BioMAP Diversity Plus: LPS Assay for Interleukin-8 (IL8) Biomarker Activity (AID 2283078); conditions: primary human HUVEC with PBMC; actives raise or lower the signal
In short: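 Human umbilical vein endothelial cells co-cultured with PBMC were stimulated with LPS; IL-8 levels were measured by ELISA 24 h after chemical dosing. Activity was fitted bidirectionally against DMSO as negative control and baseline.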

[16] = BSK_LPS_SRB: Viability Assessment in the BioMAP Diversity Plus: LPS Assay (AID 2283079); conditions: primary human HUVEC with PBMC;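 further: total protein by sulforhodamine B absorbance as a cytotoxicity measure; measured one day after compound addition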
In short: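 Human umbilical vein endothelial cells co-cultured with PBMC (LPS system) were dosed for 24 h. Total protein was stained with 0.1% sulforhodamine B after 10% TCA fixation, read at 560 nm, and fitted bidirectionally against DMSO baseline.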

[17] = read-out: Interleukin-1 alpha (IL1a), IL1A (gene 3552); assay: BSK_LPS_IL1a: BioMAP Diversity Plus: LPS Assay for Interleukin-1 alpha (IL1a) Biomarker Activity (AID 2283080); conditions: primary human HUVEC with PBMC; actives raise or lower the signal
In short: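 Human umbilical vein endothelial cells co-cultured with peripheral blood mononuclear cells were LPS-stimulated and exposed to test chemicals for 24 h. IL-1 alpha was quantified by ELISA, with bidirectional curve fitting against DMSO as the negative control and baseline.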

[18] = read-out: Monocyte Chemoattractant Protein-1 (MCP1), CCL2 (gene 6347); assay: BSK_LPS_MCP1: BioMAP Diversity Plus: LPS Assay for Monocyte Chemoattractant Protein-1 (MCP1) Biomarker Activity (AID 2283081); conditions: primary human HUVEC with PBMC; actives raise or lower the signal;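 on AC50: co-culture stimulated with LPS; secreted MCP-1 protein quantified by ELISA in culture supernatant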
In short: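 HUVEC plus PBMC co-culture (human primary cells, LPS system) exposed to test chemical for 24 h; MCP-1 measured by ELISA. Bidirectional curve fitting against DMSO baseline; parallel SRB total-protein staining flags overt cytotoxicity.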

[19] = read-out: TIMP metallopeptidase inhibitor 2 (TIMP2), TIMP2 (gene 7077); assay: BSK_KF3CT_TIMP2: BioMAP Diversity Plus: KF3CT Assay for TIMP metallopeptidase inhibitor 2 (TIMP2) Biomarker Activity (AID 2283071); conditions: primary human keratinocytes with fibroblasts; actives raise or lower the signal
In short: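 Cells: human keratinocytes co-cultured with foreskin fibroblasts. Treat with chemical, 24 h. Measure TIMP-2 by ELISA; fit curves bidirectionally vs DMSO baseline.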

Measured: AC50

E-selectin (Homo sapiens), sequence (P16581 whole entry, looked up): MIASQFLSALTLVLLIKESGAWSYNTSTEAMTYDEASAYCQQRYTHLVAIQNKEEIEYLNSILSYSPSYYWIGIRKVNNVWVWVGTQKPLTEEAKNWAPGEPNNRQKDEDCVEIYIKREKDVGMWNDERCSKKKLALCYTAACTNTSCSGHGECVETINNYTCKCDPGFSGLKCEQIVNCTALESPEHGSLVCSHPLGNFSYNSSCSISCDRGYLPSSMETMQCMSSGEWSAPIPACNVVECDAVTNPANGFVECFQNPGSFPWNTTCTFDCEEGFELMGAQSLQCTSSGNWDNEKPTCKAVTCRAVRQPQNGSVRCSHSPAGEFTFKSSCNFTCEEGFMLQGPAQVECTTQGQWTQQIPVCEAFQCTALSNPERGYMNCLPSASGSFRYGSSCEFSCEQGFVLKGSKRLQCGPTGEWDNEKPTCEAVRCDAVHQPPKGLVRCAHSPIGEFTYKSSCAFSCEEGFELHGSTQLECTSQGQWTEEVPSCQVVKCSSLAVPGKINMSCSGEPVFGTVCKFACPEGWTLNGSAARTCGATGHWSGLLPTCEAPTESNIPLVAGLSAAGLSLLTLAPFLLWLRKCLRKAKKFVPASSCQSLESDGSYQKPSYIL

COCCOC[C@H](CC1(C(=O)NC2CCC(C(=O)O)CC2)CCCC1)C(=O)Oc1ccc2c(c1)CCC2 (some centres not stated)
not listed: [19]
inactive: all other assays above

C=CCc1ccc(O)c(OC)c1
not listed: [11] | [16]
inactive: all other assays above

C[C@]12C=CC(=O)C=C1CC[C@@H]1[C@@H]2C(=O)C[C@@]2(C)[C@H]1CC[C@]2(O)C(=O)CO
not listed: [11] | [13] | [16]
inactive: all other assays above

CC(=O)C(C)=CC1C(C)=CCCC1(C)C (configuration not stated)
not listed: [11] | [16]
inactive: all other assays above

Cc1cccc(C)c1O
not listed: [16] | [19]
inactive: all other assays above

CCc1c(C(=O)NN2CCCCC2)nn(-c2ccc(Cl)cc2Cl)c1-c1ccc(Br)cc1
active: [1] 3.54 µM | [2] 4.28 µM | [3] 3.03 µM | [4] 3.82 µM | [5] 2.3 µM | [7] 13.1 µM | [8] 7.2 µM | [9] 9.35 µM | [19] 5.8 µM | [10] 6.72 µM | [12] 4.31 µM | CD40, CD40 (gene 958) 12.3 µM | [14] 7.44 µM | [15] 5.2 µM | [16] 9.94 µM | [17] 10.4 µM | [18] 8.8 µM
inactive: [6]

Cc1ccc(C(C)C)c(O)c1
not listed: [19]
inactive: all other assays above
